# In paper PMC7862700, “An all-to-all approach to the identification of sequence-specific readers for epigenetic DNA modifications on cytosine”:
# Legend:
# Test in all cases: DAPPL (digital affinity profiling via proximity ligation, sequencing); 10 mM Tris-HCl pH 7.5, 50 mM NaCl, 1 mM DTT, 4% glycerol, room temperature, 30 min; GST-TFs on glutathione beads, 16-mer random dsDNA library, 0.1% formaldehyde crosslink after washing; high values mean tight binding
# FEV = molecular target: T1, FEV (Homo sapiens, UniProt Q99581 1-238); details: protein: recombinant; tags: N-terminal GST; dsDNA, one strand shown
# T1 sequence: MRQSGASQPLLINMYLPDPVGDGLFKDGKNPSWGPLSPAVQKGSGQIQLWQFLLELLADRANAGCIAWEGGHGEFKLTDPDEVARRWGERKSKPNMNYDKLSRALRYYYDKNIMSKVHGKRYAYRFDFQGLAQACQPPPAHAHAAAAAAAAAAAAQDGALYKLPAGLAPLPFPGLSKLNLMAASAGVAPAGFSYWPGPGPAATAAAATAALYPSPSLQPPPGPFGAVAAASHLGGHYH
# Method in brief: (§1)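 Human transcription factors fused to GST were expressed in yeast, captured on glutathione beads, given DNA barcodes and pooled with a GST-only negative control. Pools were incubated with 200 nmole of a 16-mer random double-stranded DNA library in Tris/NaCl/DTT/glycerol buffer at room temperature for 30 min. They were then washed, crosslinked with 0.1% formaldehyde, proximity-ligated (BsaI/T4 ligase, 1 h, 37 °C), PCR-amplified and sequenced on an Illumina NextSeq500. Binding signal is each 6-mer's read frequency for a factor divided by its frequency for the GST control.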
# ETV5 = ETV5 (Homo sapiens, UniProt P41161 1-510); details: protein: recombinant; tags: N-terminal GST; dsDNA, one strand shown
# Method in brief: as §1
# HSF1 = HSF1 (Homo sapiens, UniProt Q00613 1-529); details: protein: recombinant; tags: N-terminal GST; chain copies: 3; dsDNA, one strand shown
# Method in brief: as §1
# SPIC = molecular target: T2, SPIC (Homo sapiens, UniProt Q8N5J4 1-248); details: protein: recombinant; tags: N-terminal GST; dsDNA, one strand shown
# T2 sequence: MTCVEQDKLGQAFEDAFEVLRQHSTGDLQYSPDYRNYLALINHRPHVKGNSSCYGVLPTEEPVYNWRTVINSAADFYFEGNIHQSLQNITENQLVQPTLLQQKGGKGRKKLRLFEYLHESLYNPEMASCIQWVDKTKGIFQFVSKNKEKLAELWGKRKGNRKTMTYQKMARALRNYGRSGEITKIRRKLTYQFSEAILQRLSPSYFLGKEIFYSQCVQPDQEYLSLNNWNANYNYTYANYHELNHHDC
# Method in brief: as §1
# ELF4 = ELF4 (Homo sapiens, UniProt Q99607 1-663); details: protein: recombinant; tags: N-terminal GST; dsDNA, one strand shown
# Method in brief: as §1
# ELK4 = molecular target: T3, ELK4 (Homo sapiens, UniProt P28324-2 1-405); details: protein: recombinant; tags: N-terminal GST; dsDNA, one strand shown
# T3 sequence: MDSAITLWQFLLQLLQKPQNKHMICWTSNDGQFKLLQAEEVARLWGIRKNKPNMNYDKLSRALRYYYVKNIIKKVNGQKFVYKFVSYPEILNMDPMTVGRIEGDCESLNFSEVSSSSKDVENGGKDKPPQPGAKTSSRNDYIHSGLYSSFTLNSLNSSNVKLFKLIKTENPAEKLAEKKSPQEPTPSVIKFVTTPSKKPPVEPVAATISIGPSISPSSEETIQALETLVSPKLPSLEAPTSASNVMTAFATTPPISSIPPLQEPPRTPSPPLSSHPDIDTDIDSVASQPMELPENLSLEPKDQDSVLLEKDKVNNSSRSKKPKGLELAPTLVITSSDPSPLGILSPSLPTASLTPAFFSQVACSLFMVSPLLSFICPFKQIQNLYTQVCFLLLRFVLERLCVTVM
# Method in brief: as §1
# ETV2 = molecular target: T4, ETV2 (Homo sapiens, UniProt O00321 1-342); details: protein: recombinant; tags: N-terminal GST; dsDNA, one strand shown
# T4 sequence: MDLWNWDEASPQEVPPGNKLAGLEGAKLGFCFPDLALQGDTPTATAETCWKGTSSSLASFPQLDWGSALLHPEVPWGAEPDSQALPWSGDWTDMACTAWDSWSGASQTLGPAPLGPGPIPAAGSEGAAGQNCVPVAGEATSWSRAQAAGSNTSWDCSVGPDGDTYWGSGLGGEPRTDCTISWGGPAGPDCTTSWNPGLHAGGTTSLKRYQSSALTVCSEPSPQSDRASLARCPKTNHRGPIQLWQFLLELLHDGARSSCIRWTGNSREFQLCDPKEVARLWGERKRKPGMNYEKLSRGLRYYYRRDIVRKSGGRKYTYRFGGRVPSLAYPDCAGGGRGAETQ
# Method in brief: as §1
# ELF3 = molecular target: T5, ELF3 (Homo sapiens, UniProt P78545 1-371); details: protein: recombinant; tags: N-terminal GST; dsDNA, one strand shown
# T5 sequence: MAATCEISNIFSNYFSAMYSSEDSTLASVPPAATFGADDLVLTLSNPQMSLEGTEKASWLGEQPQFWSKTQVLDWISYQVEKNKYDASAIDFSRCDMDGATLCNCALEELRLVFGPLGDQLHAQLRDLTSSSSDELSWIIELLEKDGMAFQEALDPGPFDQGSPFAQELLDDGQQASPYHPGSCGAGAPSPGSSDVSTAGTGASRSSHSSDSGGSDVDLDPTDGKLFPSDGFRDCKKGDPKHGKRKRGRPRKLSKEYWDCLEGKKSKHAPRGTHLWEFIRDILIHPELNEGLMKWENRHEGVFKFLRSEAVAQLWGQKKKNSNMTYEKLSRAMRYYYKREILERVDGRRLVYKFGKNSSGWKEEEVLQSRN
# Method in brief: as §1
# CRX = CRX (Homo sapiens, UniProt O43186 1-299); details: protein: recombinant; tags: N-terminal GST; dsDNA, one strand shown
# Method in brief: as §1
# ETV1 = ETV1 (Homo sapiens, UniProt P50549 1-477); details: protein: recombinant; tags: N-terminal GST; dsDNA, one strand shown
# Method in brief: as §1
# ERF = molecular target: T6, ERF (Homo sapiens, UniProt P50548 1-548); details: protein: recombinant; tags: N-terminal GST; dsDNA, one strand shown
# T6 sequence: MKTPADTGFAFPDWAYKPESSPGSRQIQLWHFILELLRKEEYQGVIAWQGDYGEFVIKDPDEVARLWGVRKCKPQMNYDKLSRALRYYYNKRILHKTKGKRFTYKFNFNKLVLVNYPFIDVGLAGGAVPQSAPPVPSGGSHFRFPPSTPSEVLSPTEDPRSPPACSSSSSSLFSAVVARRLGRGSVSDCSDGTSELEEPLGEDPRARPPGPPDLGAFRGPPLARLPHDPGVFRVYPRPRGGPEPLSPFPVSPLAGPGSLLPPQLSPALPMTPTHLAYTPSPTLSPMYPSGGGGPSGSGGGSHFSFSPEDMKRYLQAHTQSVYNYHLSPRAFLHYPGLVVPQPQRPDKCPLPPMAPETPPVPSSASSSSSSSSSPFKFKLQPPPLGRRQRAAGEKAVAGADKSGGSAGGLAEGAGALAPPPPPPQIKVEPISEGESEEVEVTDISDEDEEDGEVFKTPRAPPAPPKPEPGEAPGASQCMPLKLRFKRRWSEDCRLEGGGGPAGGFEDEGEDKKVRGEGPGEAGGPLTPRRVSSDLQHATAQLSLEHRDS
# Method in brief: as §1
# ETV3L = molecular target: T7, ETV3L (Homo sapiens, UniProt Q6ZN32 1-361); details: protein: recombinant; tags: N-terminal GST; dsDNA, one strand shown
# T7 sequence: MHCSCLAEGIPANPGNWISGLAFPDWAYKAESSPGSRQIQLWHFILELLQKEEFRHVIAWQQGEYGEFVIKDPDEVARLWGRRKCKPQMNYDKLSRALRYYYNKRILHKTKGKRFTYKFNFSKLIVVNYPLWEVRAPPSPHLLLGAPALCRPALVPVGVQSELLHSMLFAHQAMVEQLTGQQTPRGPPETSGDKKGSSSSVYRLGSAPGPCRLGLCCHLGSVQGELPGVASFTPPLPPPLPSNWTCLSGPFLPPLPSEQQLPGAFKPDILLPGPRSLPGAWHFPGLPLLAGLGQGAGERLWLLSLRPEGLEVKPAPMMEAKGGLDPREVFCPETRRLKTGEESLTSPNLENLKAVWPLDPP
# Method in brief: as §1
# ETS2 = molecular target: T8, ETS2 (Homo sapiens, UniProt P15036 1-469); details: protein: recombinant; tags: N-terminal GST; dsDNA, one strand shown
# T8 sequence: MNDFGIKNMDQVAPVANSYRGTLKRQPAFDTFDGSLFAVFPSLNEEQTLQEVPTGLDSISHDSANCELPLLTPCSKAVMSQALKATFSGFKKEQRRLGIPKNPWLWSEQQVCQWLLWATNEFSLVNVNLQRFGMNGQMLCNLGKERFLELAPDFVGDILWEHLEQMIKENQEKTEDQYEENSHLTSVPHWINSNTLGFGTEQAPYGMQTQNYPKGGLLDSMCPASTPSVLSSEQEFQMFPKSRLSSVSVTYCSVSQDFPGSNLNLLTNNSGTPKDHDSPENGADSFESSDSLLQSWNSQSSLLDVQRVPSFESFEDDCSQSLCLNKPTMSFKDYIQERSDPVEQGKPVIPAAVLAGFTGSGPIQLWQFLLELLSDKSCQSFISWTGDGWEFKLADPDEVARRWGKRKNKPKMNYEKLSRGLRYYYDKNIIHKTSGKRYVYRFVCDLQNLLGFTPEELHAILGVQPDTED
# Method in brief: as §1
# SPDEF = molecular target: T9, SPDEF (Homo sapiens, UniProt O95238 1-335); details: protein: recombinant; tags: N-terminal GST; dsDNA, one strand shown
# T9 sequence: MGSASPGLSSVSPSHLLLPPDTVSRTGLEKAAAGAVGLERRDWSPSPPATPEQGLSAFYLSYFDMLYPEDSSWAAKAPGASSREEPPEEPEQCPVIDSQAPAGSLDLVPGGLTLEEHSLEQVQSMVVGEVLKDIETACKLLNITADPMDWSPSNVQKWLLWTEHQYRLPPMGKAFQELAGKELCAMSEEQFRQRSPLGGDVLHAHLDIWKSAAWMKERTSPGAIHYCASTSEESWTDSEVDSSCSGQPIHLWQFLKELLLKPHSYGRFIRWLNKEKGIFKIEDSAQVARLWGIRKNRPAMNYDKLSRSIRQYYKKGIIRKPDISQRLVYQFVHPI
# Method in brief: as §1
# ETV7 = molecular target: T10, ETV7 (Homo sapiens, UniProt Q9Y603 1-341); details: protein: recombinant; tags: N-terminal GST; dsDNA, one strand shown
# T10 sequence: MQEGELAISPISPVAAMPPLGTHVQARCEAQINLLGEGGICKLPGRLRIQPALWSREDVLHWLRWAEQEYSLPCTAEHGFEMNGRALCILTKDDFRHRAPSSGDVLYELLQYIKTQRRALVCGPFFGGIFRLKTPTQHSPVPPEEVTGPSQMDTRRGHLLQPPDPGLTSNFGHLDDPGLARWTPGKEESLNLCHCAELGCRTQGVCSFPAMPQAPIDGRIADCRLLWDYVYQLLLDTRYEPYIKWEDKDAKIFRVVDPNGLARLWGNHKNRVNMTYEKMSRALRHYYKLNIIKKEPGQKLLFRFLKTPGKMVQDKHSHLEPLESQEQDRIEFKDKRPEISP
# Method in brief: as §1
# ELF5 = molecular target: T11, ELF5 (Homo sapiens, UniProt Q9UKW6-2 1-255); details: protein: recombinant; tags: N-terminal GST; dsDNA, one strand shown
# T11 sequence: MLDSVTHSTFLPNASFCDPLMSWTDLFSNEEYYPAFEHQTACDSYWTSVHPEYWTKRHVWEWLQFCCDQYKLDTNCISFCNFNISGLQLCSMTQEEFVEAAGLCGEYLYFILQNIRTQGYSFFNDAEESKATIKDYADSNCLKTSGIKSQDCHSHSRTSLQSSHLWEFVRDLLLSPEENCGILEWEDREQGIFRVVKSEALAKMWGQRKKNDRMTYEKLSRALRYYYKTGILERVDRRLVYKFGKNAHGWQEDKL
# Method in brief: as §1
# ETV3 = molecular target: T12, ETV3 (Homo sapiens, UniProt P41162-2 1-143); details: protein: recombinant; tags: N-terminal GST; dsDNA, one strand shown
# T12 sequence: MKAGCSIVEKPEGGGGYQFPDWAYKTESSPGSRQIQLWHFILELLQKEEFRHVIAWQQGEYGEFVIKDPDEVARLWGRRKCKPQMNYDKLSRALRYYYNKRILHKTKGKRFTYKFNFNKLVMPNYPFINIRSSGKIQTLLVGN
# Method in brief: as §1
# ETV6 = ETV6 (Homo sapiens, UniProt P41212 1-452); details: protein: recombinant; tags: N-terminal GST; dsDNA, one strand shown
# Method in brief: as §1
# ETV1, sequence (P50549 whole entry): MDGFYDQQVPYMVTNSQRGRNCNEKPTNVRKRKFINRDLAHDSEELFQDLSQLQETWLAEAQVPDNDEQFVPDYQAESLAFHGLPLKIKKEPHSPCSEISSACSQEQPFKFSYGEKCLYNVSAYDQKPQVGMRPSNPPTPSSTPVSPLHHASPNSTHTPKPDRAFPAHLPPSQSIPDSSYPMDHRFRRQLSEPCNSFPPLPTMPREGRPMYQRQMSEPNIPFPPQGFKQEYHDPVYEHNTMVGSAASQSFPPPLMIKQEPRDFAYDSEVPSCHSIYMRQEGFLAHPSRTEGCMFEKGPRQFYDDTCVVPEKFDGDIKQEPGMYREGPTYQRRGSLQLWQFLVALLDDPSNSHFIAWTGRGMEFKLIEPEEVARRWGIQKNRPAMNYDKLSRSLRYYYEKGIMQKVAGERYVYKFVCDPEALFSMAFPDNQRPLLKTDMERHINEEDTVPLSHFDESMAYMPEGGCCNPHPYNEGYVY
# ETV5, sequence (P41161 whole entry): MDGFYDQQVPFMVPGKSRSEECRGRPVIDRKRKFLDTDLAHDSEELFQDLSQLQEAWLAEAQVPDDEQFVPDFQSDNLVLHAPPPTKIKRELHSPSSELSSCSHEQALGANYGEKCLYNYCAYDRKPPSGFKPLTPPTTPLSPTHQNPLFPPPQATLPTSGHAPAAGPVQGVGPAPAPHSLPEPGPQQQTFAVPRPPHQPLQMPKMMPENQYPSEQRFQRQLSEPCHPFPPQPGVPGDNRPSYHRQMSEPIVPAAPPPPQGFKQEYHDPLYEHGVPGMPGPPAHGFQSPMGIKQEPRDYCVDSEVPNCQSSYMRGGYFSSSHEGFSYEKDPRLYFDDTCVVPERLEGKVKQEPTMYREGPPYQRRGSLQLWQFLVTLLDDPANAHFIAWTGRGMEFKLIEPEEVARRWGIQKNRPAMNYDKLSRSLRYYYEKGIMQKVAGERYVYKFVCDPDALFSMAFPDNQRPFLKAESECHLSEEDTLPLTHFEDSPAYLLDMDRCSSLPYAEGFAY
# ELF4, sequence (Q99607 whole entry): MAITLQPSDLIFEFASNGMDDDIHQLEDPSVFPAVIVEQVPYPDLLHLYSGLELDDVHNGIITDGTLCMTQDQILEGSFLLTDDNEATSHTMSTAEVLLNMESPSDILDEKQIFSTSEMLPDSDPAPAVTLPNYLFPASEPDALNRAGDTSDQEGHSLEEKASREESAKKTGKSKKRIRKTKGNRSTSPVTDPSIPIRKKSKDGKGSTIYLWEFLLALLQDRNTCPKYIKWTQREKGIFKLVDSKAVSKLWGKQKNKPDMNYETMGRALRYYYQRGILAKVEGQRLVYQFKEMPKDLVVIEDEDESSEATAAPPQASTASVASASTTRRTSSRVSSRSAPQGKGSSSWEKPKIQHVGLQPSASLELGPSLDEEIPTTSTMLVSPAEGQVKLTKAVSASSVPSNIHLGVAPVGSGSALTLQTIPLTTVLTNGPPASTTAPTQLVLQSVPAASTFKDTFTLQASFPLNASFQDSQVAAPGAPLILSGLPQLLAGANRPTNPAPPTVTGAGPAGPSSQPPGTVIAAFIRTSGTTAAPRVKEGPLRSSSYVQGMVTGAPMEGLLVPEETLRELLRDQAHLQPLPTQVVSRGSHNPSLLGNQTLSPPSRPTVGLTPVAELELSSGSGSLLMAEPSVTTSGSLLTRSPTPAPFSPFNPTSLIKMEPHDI
# ETV6, sequence (P41212 whole entry): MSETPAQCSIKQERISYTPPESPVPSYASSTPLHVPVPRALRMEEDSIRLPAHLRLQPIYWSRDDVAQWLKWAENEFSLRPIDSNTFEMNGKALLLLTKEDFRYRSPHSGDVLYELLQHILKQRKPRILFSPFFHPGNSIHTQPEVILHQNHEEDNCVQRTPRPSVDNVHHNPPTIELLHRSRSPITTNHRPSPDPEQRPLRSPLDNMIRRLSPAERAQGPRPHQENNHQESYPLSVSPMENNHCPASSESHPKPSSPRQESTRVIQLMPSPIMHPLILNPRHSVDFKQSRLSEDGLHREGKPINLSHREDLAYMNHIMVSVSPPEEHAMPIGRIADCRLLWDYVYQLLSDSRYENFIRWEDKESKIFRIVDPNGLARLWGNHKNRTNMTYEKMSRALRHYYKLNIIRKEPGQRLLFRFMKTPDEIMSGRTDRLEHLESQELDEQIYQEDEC
# CRX, sequence (O43186 whole entry): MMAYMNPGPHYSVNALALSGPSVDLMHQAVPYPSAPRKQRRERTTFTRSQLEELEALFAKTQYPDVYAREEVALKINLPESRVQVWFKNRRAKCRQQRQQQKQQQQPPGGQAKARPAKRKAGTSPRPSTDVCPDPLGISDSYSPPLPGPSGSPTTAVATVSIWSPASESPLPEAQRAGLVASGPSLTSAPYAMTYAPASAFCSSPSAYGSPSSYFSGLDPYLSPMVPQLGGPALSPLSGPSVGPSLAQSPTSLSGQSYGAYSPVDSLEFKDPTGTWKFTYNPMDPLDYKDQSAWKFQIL
# HSF1, sequence (Q00613 whole entry): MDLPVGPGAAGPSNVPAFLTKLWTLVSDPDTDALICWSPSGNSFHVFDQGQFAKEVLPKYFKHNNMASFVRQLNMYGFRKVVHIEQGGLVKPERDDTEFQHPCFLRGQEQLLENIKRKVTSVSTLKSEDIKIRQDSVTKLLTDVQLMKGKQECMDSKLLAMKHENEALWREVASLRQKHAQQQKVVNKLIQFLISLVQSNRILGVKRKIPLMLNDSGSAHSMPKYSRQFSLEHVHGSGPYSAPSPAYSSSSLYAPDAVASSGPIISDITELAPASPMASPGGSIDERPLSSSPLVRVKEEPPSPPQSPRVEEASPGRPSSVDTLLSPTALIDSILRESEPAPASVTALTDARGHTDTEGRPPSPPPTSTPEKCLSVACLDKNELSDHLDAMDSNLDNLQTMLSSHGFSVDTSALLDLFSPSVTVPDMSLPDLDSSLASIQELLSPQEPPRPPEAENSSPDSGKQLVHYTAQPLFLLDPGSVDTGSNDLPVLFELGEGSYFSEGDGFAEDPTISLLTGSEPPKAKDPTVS
sequence,measurement,setting,value
AAGTCT,binding signal,FEV,"1.07 fold enrichment (6-mer frequency, TF over GST control)"
same,binding signal,ETV5,"1.12 fold enrichment (6-mer frequency, TF over GST control)"
same,binding signal,HSF1,"1.25 fold enrichment (6-mer frequency, TF over GST control)"
same,binding signal,SPIC,"1.04 fold enrichment (6-mer frequency, TF over GST control)"
same,binding signal,ELF4,"1.06 fold enrichment (6-mer frequency, TF over GST control)"
same,binding signal,ELK4,"1.13 fold enrichment (6-mer frequency, TF over GST control)"
same,binding signal,ETV2,"1.06 fold enrichment (6-mer frequency, TF over GST control)"
same,binding signal,ELF3,"1.13 fold enrichment (6-mer frequency, TF over GST control)"
same,binding signal,CRX,"1.28 fold enrichment (6-mer frequency, TF over GST control)"
same,binding signal,ETV1,"1.09 fold enrichment (6-mer frequency, TF over GST control)"
same,binding signal,ERF,"1.25 fold enrichment (6-mer frequency, TF over GST control)"
same,binding signal,ETV3L,"1.14 fold enrichment (6-mer frequency, TF over GST control)"
same,binding signal,ETS2,"1.21 fold enrichment (6-mer frequency, TF over GST control)"
same,binding signal,SPDEF,"1.13 fold enrichment (6-mer frequency, TF over GST control)"
same,binding signal,ETV7,"1.15 fold enrichment (6-mer frequency, TF over GST control)"
same,binding signal,ELF5,"1.23 fold enrichment (6-mer frequency, TF over GST control)"
same,binding signal,ETV3,"1.21 fold enrichment (6-mer frequency, TF over GST control)"
same,binding signal,ETV6,"1.14 fold enrichment (6-mer frequency, TF over GST control)"
